Data published in PubChem BioAssay (EPA / NIEHS).
Activity calls are given as the source filed them. How the source made its calls: active means hit-call score of the fitted dose curve at least 0.9, where 1 is the maximum; inactive means score below 0.9.

Key:
[1] = APR_HepG2_NuclearSize_24hr: Apredica 24-hour HepG2 Assay for Nuclear Size (AID 2282907); conditions: high-content imaging, actives raise or lower the signal
Method in brief: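 Nuclear size from Hoechst 33342-stained, formaldehyde-fixed HepG2 nuclei imaged by high-content microscopy, after 24 h dosing at ten concentrations from 0.39 to 200 uM in 0.5% DMSO; gain or loss relative to DMSO baseline.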

[2] = APR_HepG2_CellLoss_24hr: Apredica 24-hour HepG2 Assay for Cell Loss (AID 2282908); conditions: high-content imaging;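 on AC50: fit in both directions so a hit may be cell loss or gain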
Method in brief: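 Nuclei stained with Hoechst 33342 after formaldehyde fixation (3.7%) were imaged at 20x to count cells. Exposure lasted 24 hr, at ten concentrations from 0.39 to 200 uM in duplicate, with 0.5% v/v DMSO. Fit bidirectional, relative to DMSO.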

[3] = APR_HepG2_MicrotubuleCSK_24hr: Apredica 24-hour HepG2 Assay for Microtubule CSK Stabilty (AID 2282909); conditions: HepG2 microtubule cytoskeleton imaging, actives raise or lower the signal
Method in brief: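 Fixed HepG2 cells were stained for alpha-tubulin and imaged after 24 hr exposure to ten concentrations spanning 0.39–200 uM in 0.5% DMSO. Signal change was fitted in both directions relative to DMSO; taxol was the positive control.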

[4] = APR_HepG2_MitoticArrest_24hr: Apredica 24-hour HepG2 Assay for Mitotic Arrest (AID 2282910); conditions: high-content imaging, actives raise or lower the signal
Method in brief: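 HepG2, 24 hr dosing, 0.39–200 uM, 0.5% DMSO final. Formaldehyde-fixed, Triton-permeabilised, anti-phospho-histone H3 plus Hoechst. ArrayScan imaging at 20x; bidirectional fit vs DMSO baseline.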

[5] = APR_HepG2_MitoMembPot_24hr: Apredica 24-hour HepG2 Assay for Mitochondrial Membrane Potential (AID 2282911); conditions: imaging, actives raise or lower the signal
Method in brief: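 HepG2 cells exposed 24 h to 0.39–200 uM compounds in duplicate, 0.5% v/v DMSO final. MitoTracker Red CMXRos 250 nM loaded 30 min before formaldehyde fixation; high-content imaging at 20x, bidirectional fit versus DMSO.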

[6] = APR_HepG2_MitoMass_24hr: Apredica 24-hour HepG2 Assay for Mitochondrial Mass (AID 2282912); conditions: high-content imaging, actives raise or lower the signal
Method in brief: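 Endpoint is MitoTracker Red CMXRos (250 nM, 30 min, pre-fixation) intensity from 20x high-content imaging, nuclei located by Hoechst. Human HepG2 cells received ten concentrations from 0.39 to 200 uM in 0.5% DMSO for 24 hr, duplicate wells. Bidirectional fit relative to DMSO.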

[7] = APR_HepG2_p53Act_24hr: Apredica 24-hour HepG2 Assay for p53 Activation (AID 2282913); conditions: high-content imaging, actives raise or lower the signal;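 further: p53 protein immunofluorescence averaged per cell in HepG2 with Hoechst nuclei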
Method in brief: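 HepG2 cells exposed 24 h to compounds at 0.39–200 uM in duplicate, 0.5% v/v DMSO final; fixed, permeabilized, stained with anti-p53 antibody and Hoechst 33342; fluorescence imaging; bidirectional curve fit versus DMSO.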

[8] = APR_HepG2_CellCycleArrest_72hr: Apredica 72-hour HepG2 Assay for Cell Cycle Arrest (AID 2282914); conditions: high-content imaging, actives raise or lower the signal
Method in brief: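 HepG2 cells exposed 72 h in duplicate to 0.39–200 uM compound, 0.5% DMSO final. Formaldehyde-fixed, Hoechst 33342-stained nuclei imaged at 20x, six fields per well; DNA content per valid cell quantified by cell-cycle image analysis, bidirectional fit versus DMSO.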

[9] = APR_HepG2_CellLoss_72hr: Apredica 72-hour HepG2 Assay for Cell Loss (AID 2282915); conditions: high-content imaging
Method in brief: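 HepG2 cells exposed 72 h to compound at 0.39–200 uM (10 concentrations, duplicate) in 0.5% DMSO. Fixed with 3.7% formaldehyde and Hoechst 33342-stained. Imaged at 20x; nuclear count gives cell number, fitted bidirectionally versus DMSO.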

Measured: AC50

CC(C)C(=O)OCC(C)(C)C(OC(=O)C(C)C)C(C)C (stereo not drawn)
inactive: [1] | [2] | [3] | [4] | [5] | [6] | [7] | [8] | [9]

O=NN(c1ccccc1)c1ccccc1
inactive: [1] | [2] | [3] | [4] | [5] | [6] | [7] | [9]

N#Cc1ccc(N(CC(N)=O)CC(F)(F)F)cc1C(F)(F)F
inactive: [1] | [2] | [3] | [4] | [5] | [7] | [8] | [9]

COc1ccc(O)c(C(C)(C)C)c1
inactive: [1] | [2] | [3] | [4] | [5] | [7] | [9]

CCCCCCCCCc1ccc(O)cc1
inactive: [1] | [2] | [3] | [4] | [5] | [7] | [9]

CN(C)CCO
inactive: [1] | [2] | [3] | [4] | [5] | [7] | [9]

Clc1ccc(Cl)cc1
inactive: [1] | [2] | [3] | [4] | [5] | [7] | [9]

O=S(=O)(O)C(F)(F)C(F)(F)C(F)(F)C(F)(F)C(F)(F)C(F)(F)F
inactive: [1] | [2] | [3] | [4] | [5] | [7] | [9]

O=C(N[C@H]1CN2CCC1CC2)c1cc2ccoc2cn1
inactive: [1] | [2] | [3] | [4] | [7] | [9]
active: [5] 0.0336 µM

Cc1cc(O)ccc1Cl
inactive: [1] | [2] | [3] | [4] | [5] | [7] | [9]

CC1=C2C[C@H]3[C@@H](CC=C4C[C@@H](O)CC[C@@]43C)[C@@H]2CC[C@]12O[C@@H]1C[C@H](C)CN[C@H]1[C@H]2C
active: [2] 20.2 µM | [4] 23.8 µM | [9] 25.3 µM
inactive: [1] | [3] | [5] | [7]

CC(C)(O)C(=O)Nc1ccc([N+](=O)[O-])c(C(F)(F)F)c1
inactive: [1] | [2] | [3] | [4] | [5] | [7] | [9]

Oc1ccc(C(c2ccc(O)cc2)(C(F)(F)F)C(F)(F)F)cc1
active: [9] 36.7 µM
inactive: [1] | [2] | [3] | [4] | [5] | [7]

O=C(O)C(F)(F)C(F)(F)C(F)(F)C(F)(F)C(F)(F)F
inactive: [1] | [2] | [3] | [4] | [5] | [7] | [9]

CO/C=C(/C(=O)OC)c1ccccc1COc1cccc(C(F)(F)F)n1
active: [2] 9.73 µM | [4] 16.8 µM | [5] 16.4 µM | [9] 3.39 µM
inactive: [1] | [3] | [7] | [8]

ClC1=C(Cl)[C@]2(Cl)[C@@H]3[C@@H](Cl)[C@H]4O[C@H]4[C@@H]3C1(Cl)C2(Cl)Cl
active: [2] 81.7 µM | [3] 82.1 µM | [4] 66.5 µM | [7] 87.7 µM | [9] 75.4 µM
inactive: [1] | [5]

CCCCCCCCOC(=O)c1ccccc1C(=O)OCCCCCCCC
inactive: [1] | [2] | [3] | [4] | [5] | [7] | [9]

C[C@]12CCC(=O)C=C1CC[C@@H]1[C@@H]2CC[C@@]2(C)[C@H]1CC[C@]2(C)O
inactive: [1] | [2] | [3] | [4] | [5] | [7] | [9]

COS(=O)(=O)OC
inactive: [1] | [2] | [3] | [4] | [5] | [7] | [9]

Cc1ccccc1O
inactive: [1] | [2] | [3] | [4] | [5] | [7] | [8] | [9]

c1ccc(-c2ccccc2)cc1
inactive: [1] | [2] | [3] | [4] | [5] | [7] | [8] | [9]

Oc1c(Cl)c(Cl)c(Cl)c(Cl)c1Cl
inactive: [1] | [2] | [3] | [4] | [5] | [7]
active: [9] 55.9 µM

ClC1=C(Cl)[C@]2(Cl)[C@@H]3[C@H]4C[C@H]([C@@H]5O[C@H]45)[C@@H]3[C@@]1(Cl)C2(Cl)Cl
active: [5] 59.3 µM
inactive: [1] | [2] | [3] | [4] | [7] | [8] | [9]

NS(=O)(=O)C(F)(F)C(F)(F)C(F)(F)C(F)(F)C(F)(F)C(F)(F)C(F)(F)C(F)(F)F
inactive: [1] | [3] | [4]
active: [2] 93.4 µM | [5] 72.5 µM | [7] 101 µM | [9] 63.4 µM

Cc1cc(-c2ccc(N)c(C)c2)ccc1N
inactive: [1] | [2] | [3] | [4] | [5] | [7] | [9]

Cc1cccc([N+](=O)[O-])c1
inactive: [1] | [2] | [3] | [4] | [5] | [7] | [9]

O=C(NC(=O)c1c(F)cccc1F)Nc1cc(Cl)c(OC(F)(F)C(F)F)c(Cl)c1
inactive: [1] | [2] | [3] | [4] | [5] | [7] | [9]

CC(C)(c1ccccc1)c1ccc(O)cc1
inactive: [1] | [3] | [4] | [5] | [7]
active: [2] 84.6 µM | [9] 63.3 µM

CCC(C)(c1ccc(O)cc1)c1ccc(O)cc1
active: [2] 111 µM | [4] 106 µM | [5] 57.6 µM | [7] 101 µM | [9] 108 µM
inactive: [1] | [3]

CC(c1ccc(O)cc1)(c1ccc(O)cc1)c1ccc(O)cc1
active: [2] 113 µM | [4] 107 µM | [5] 29.5 µM | [7] 104 µM | [9] 115 µM
inactive: [1] | [3]

CCOCCOC(C)=O
inactive: [1] | [2] | [3] | [4] | [5] | [7] | [8] | [9]

Cc1ccccc1[N+](=O)[O-]
inactive: [1] | [2] | [3] | [4] | [5] | [7] | [9]

Nc1ccc(-c2ccc(N)cc2)cc1
active: [7] 100 µM
inactive: [1] | [2] | [3] | [4] | [5] | [8] | [9]

CCCCCCCCCC[N+](C)(C)CCCCCCCCCC
inactive: [1] | [7]
active: [2] 4.36 µM | [3] 10.9 µM | [4] 4.34 µM | [5] 26 µM | [9] 3.25 µM
